PubChem BioAssay (NCATS)
Records with an inconclusive call do not appear. A call without a number means that no potency is given here. Calls of active or inactive are those of the source. The call rests on the fitted dose curve; in most records, active means well fitted curve in the direction sought with a large enough effect; inconclusive means small, poorly fitted or top-dose-only effect, or another doubt; inactive means no such curve, though single readings can be large; an effect the other way counts as inactive or inconclusive.

How the values were obtained:
[1] = qHTS assay for measurement of the activity of small molecule inhibitors on Zika virus induced Caspase-3 activity in human iPSC derived neural progenitor cells (hNPCs) (AID 1224857); further: nearly all actives have a fitted effect of over 65% in size; further: potency means the concentration at half of the fitted maximal effect
Procedure, shortened: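 After overnight (16–20 h) culture at 350 cells/well, hNPCs get compound, then ZIKV 2 FFU/cell one hour later. Six hours on, Caspase-Glo 3/7 is added and luminescence measured.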

[2] = NS1 protein of Zika virus - qHTS assay to identify small molecule inhibitors in human HEK 293 cells (AID 1347053); further: series mostly up to about 46 µM; nearly all actives have a fitted effect of over 55% in size
Procedure, shortened: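 Compound-treated (1 h pre-infection) HEK 293 cells infected with ZIKV MR766, MOI = 0.5; after 24 h at 37 C, NS1 read by TR-FRET; data normalized to uninfected and infected controls.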

[3] = qHTS of pediatric cancer cell lines to identify multiple opportunities for drug repurposing: Primary screen for TC32 cells (AID 1347089); further: nearly all actives have a fitted effect of over 60% in size; further: potency means the concentration at half of the fitted maximal effect
Procedure, shortened: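 Measured quantity: luminescence from CellTiter-Glo, reflecting metabolically active TC32 cells following 48 h of compound. Curves came straight from multi-point titrations, with 8 or 11 points in primary and 11 in confirmatory screening.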

[4] = qHTS of pediatric cancer cell lines to identify multiple opportunities for drug repurposing: Primary screen for DAOY cells (AID 1347090); further: nearly all actives have a fitted effect of over 55% in size; further: potency means the concentration at half of the fitted maximal effect
Procedure, shortened: (§1)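 Cell viability, CellTiter-Glo luminescence; 500-1,000 cells/well, 8- or 11-point titration, 48 h compound exposure at 37 degrees C, 5% CO2. Controls: DMSO neutral, bortezomib 2.3 µM final as positive.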

[5] = qHTS of pediatric cancer cell lines to identify multiple opportunities for drug repurposing: Primary screen for SJ-GBM2 cells (AID 1347091); further: potency means the concentration at half of the fitted maximal effect
Procedure, shortened: as §1

[6] = qHTS of pediatric cancer cell lines to identify multiple opportunities for drug repurposing: Primary screen for A673 cells (AID 1347092); further: nearly all actives have a fitted effect of over 45% in size; further: potency means the concentration at half of the fitted maximal effect
Procedure, shortened: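 Cells are plated, rested 5 h, dosed by pintool, incubated 48 h, then lysed with CellTiter-Glo and read by luminescence. DMSO is the neutral control; bortezomib at 2.3 uM final is the positive control.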

[7] = qHTS of pediatric cancer cell lines to identify multiple opportunities for drug repurposing: Primary screen for SK-N-MC cells (AID 1347093); further: potency means the concentration at half of the fitted maximal effect
Procedure, shortened: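 Metabolically active cells were quantified by ATP-dependent luminescence (CellTiter-Glo, 15 min at room temperature) following 48 h treatment. Cells had been plated at 500-1,000 per well and settled for 5 h beforehand.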

[8] = qHTS of pediatric cancer cell lines to identify multiple opportunities for drug repurposing: Primary screen for BT-37 cells (AID 1347094); further: potency means the concentration at half of the fitted maximal effect
Procedure, shortened: (§2)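 CRCs from 8- or 11-point titrations (lowest final 0.59 nM NPC, 0.78 nM MIPE). Cell viability: CellTiter-Glo after 48 h incubation, 15 min room-temperature development, luminescence imaging.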

[9] = qHTS of pediatric cancer cell lines to identify multiple opportunities for drug repurposing: Primary screen for NB-EBc1 cells (AID 1347095); further: potency means the concentration at half of the fitted maximal effect
Procedure, shortened: as §2

[10] = qHTS of pediatric cancer cell lines to identify multiple opportunities for drug repurposing: Primary screen for U-2 OS cells (AID 1347096); further: nearly all actives have a fitted effect of over 50% in size
Procedure, shortened: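 Cells (500-1,000/well) rested 5 h, then received compounds for 48 h; metabolically active cells were measured by CellTiter-Glo luminescence. Final concentrations spanned up to 46 µM (MIPE, 11-point) or 0.59 nM-46 µM (NPC, 8-point) in primary screens, 11-point in follow-ups.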

[11] = P-glycoprotein substrates identified in KB-8-5-11 adenocarcinoma cell line, qHTS therapeutic library screen (AID 1346987); further: series mostly up to about 44 µM; nearly all actives have a fitted effect of over 65% in size
Procedure, shortened: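 Human cervical adenocarcinoma KB-8-5-11 cells, selected in colchicine to over-express P-gp and assayed without it, were exposed for 72 h to titrated compounds. An ATP-based luminescent viability signal gave AC50.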

Compound | Potency [1] | Potency [2] | Potency [3] | Potency [4] | Potency [5] | Potency [6] | Potency [7] | Potency [8] | Potency [9] | Potency [10] | Potency [11]
O=C(CCCl)NCCc1ccccc1 | inactive | inactive | inactive | inactive | inactive | inactive | inactive | inactive | inactive | inactive | –
CN(C)CCOC(c1ccccc1)c1ccc(Br)cc1 (stereo not given) | inactive | inactive | inactive | inactive | inactive | – | – | inactive | inactive | inactive | –
CCc1cc2cc(OC)c(OC)cc2c(Cc2ccccc2)n1 | inactive | inactive | inactive | inactive | – | inactive | inactive | – | – | – | –
CCCCCCCCCCCC[N+](C)(C)Cc1ccccc1 | inactive | – | – | 16800 nM (active) | inactive | 8410 nM (active) | 2660 nM (active) | 15500 nM (active) | inactive | – | inactive
Nc1cc(C(F)(F)F)ccc1S | 14100 nM (active) | inactive | – | – | inactive | 21100 nM (active) | – | inactive | – | – | –
C#CC(C)(CC)OC(=O)c1ccccc1C(=O)O (stereo not given) | inactive | inactive | inactive | inactive | – | inactive | inactive | inactive | inactive | inactive | –
O=C(O)Cn1c(=O)n(Cc2ccc(Br)cc2F)c(=O)c2ccc(Cl)cc21 | inactive | inactive | inactive | inactive | inactive | inactive | inactive | inactive | inactive | inactive | –
CN1Cc2cc(C(=O)N3CCC(C4CCNCC4)CC3)ccc2NC(CC(=O)O)C1=O (stereo not given) | inactive | inactive | inactive | inactive | inactive | inactive | inactive | inactive | inactive | inactive | –
Cc1cnc(NS(=O)(=O)c2ccc(N)cc2)nc1 | inactive | inactive | inactive | inactive | inactive | – | inactive | inactive | inactive | inactive | –
CC(C)C(=O)Nc1cccc(C2CN3CCSC3=N2)c1 (stereo not given) | inactive | – | – | inactive | inactive | inactive | inactive | inactive | – | – | –
Oc1ccc(CCNCCCCCCNCCc2ccccc2)cc1O | inactive | inactive | – | inactive | – | – | 23700 nM (active) | inactive | inactive | inactive | inactive
CC1CC(=O)NN=C1c1ccc(NCC(C)(C)NCC(O)COc2cc(Cl)ccc2C#N)cc1 (stereo not given) | inactive | inactive | inactive | inactive | – | inactive | inactive | inactive | – | – | inactive
CNC[C@H](O)[C@@H](O)[C@H](O)[C@H](O)CO | inactive | inactive | inactive | inactive | inactive | inactive | inactive | inactive | inactive | – | –
O=C1CC2(CCCC2)CC(=O)N1 | inactive | inactive | inactive | inactive | inactive | inactive | inactive | inactive | inactive | inactive | –
CC(CC1c2ccccc2CCc2ccccc21)CN(C)C (stereo not given) | inactive | inactive | inactive | inactive | – | inactive | – | – | inactive | inactive | –
C[C@@H](C1=C(CCN(C)C)Cc2ccccc21)c1ccccn1 | inactive | inactive | inactive | inactive | inactive | inactive | – | inactive | inactive | inactive | –
COC(=O)CCCCC(CCSS/C(CCO)=C(\C)N(C=O)Cc1cnc(C)nc1N)SC(C)=O (stereo not given) | inactive | inactive | inactive | inactive | – | inactive | inactive | inactive | inactive | inactive | –
CCN(CC)CC(=O)OCC(=O)[C@@]1(O)CC[C@H]2[C@@H]3CCC4=CC(=O)CC[C@]4(C)[C@H]3[C@@H](O)C[C@@]21C | inactive | – | inactive | inactive | – | inactive | inactive | inactive | inactive | inactive | –
Cc1nc(N)nc(N)c1-c1ccc(Cl)c(Cl)c1 | inactive | – | 470 nM (active) | 841 nM (active) | 299 nM (active) | 1060 nM (active) | 33.5 nM (active) | 550 nM (active) | 422 nM (active) | – | –
CCCCCOc1ccccc1/C(=C\SC)n1ccnc1 | inactive | inactive | – | inactive | – | 26600 nM (active) | – | – | – | – | –
CCCOc1ccc2c(c1)CC[C@@H]1[C@@H]2CC[C@]2(C)C(OC)CC[C@@H]12 (stereo not given in full) | inactive | inactive | inactive | inactive | inactive | – | inactive | inactive | inactive | inactive | –
